In the antibiotic and cytotoxicity screens of Wong et al. (2023):
About 3,300 (8.5%) of roughly 39,000 compounds were called active. The entries come from a sample that favours actives as a whole.

test system: HepG2; test: cytotoxicity call (relative viability < 0.9); conditions: 10 µM

| Structure (SMILES) | cytotoxicity call |
| --- | --- |
| COc1ccc(NC(=O)Nc2ccc3c(c2)C(=O)N([C@@H](C)CO)C[C@@H](C)[C@H](CN(C)C(=O)Nc2ccccc2)OCCCC[C@@H](C)O3)cc1 | inactive |
| CCS(=O)(=O)N1C[C@]2(CN(Cc3cc(ccc3F)F)C2)c2c(n(c3cc(ccc23)OC)C)[C@H]1CO | inactive |
| C[C@@H]1CN([C@@H](C)CO)C(=O)c2cc(NC(=O)Nc3ccc(F)cc3)ccc2O[C@@H](C)CCCCO[C@H]1CN(C)Cc1ccc(C(=O)O)cc1 | inactive |
| C[C@H]1CN([C@@H](C)CO)S(=O)(=O)c2ccc(C#Cc3ccncc3)cc2O[C@H]1CN(C)S(=O)(=O)c1ccc(F)cc1 | active |
| O=C(COc1ccccc1)N1CCNC1=O | inactive |
| COc1ccc(NC(=O)N(C)C[C@H]2OCCCC[C@H](C)Oc3ccc(NS(=O)(=O)c4ccccc4)cc3C(=O)N([C@@H](C)CO)C[C@@H]2C)cc1 | inactive |
| COC(=O)[C@@H](N)CS[C@H]1CCCCO1 | inactive |
| C[C@H]1CN([C@@H](C)CO)S(=O)(=O)c2ccc(C#Cc3ccc(F)cc3)cc2O[C@@H]1CN(C)S(C)(=O)=O | active |
| COc1ccc(S(=O)(=O)Nc2ccc3c(c2)C(=O)N([C@@H](C)CO)C[C@H](C)[C@@H](CN(C)S(=O)(=O)c2cn(C)cn2)O3)cc1 | inactive |
| CC(C)NCC(O)COc1cccc2ccccc12.Cl (configuration not stated) | active |
| CC1(C)CCC(c2ccc(Cl)cc2)=C(CN2CCN(c3ccc(C(=O)NS(=O)(=O)c4ccc(N[C@H](CCN5CCOCC5)CSc5ccccc5)c(S(=O)(=O)C(F)(F)F)c4)cc3)CC2)C1 | active |
| C[C@@H]1CN([C@@H](C)CO)C(=O)Cc2cc(NC(=O)CCN3CCOCC3)ccc2O[C@H]1CN(C)Cc1ccc(C(=O)Nc2ccccc2N)cc1 | inactive |
| O=C(N[C@H]1C=C[C@@H](CC(=O)N2CCOCC2)O[C@@H]1CO)c1ccccn1 | inactive |
| O=C(C[C@@H]1C[C@H]2c3cc(NS(=O)(=O)c4ccc(F)cc4)ccc3O[C@H]2[C@@H](CO)O1)NCc1ccccc1F | inactive |
